# Test results published in PubChem BioAssay (EPA / NIEHS).
# Results filed as inconclusive are left out. Activity calls are given as the source filed them. How the source made its calls: active means hit-call score of the fitted dose curve at least 0.9, where 1 is the maximum; inconclusive means response in the unintended direction; inactive means score below 0.9.
# Biological target: Nuclear receptor subfamily 1 group I member 2 (Homo sapiens) (UniProt O75469)
# Test: ATG_PXR_TRANS: Attagene TRANS-FACTORIAL HepG2 Assay for human Pregnane X Receptor (PXR) (AID 2283008)
# Summary of the method: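 HepG2 cells transiently transfected with GAL4-UAS reporter units and PXR-Gal4 chimera, exposed 24 h. Reporter mRNA quantified by RT-PCR, fluorescent labelling, HpaI digestion and capillary electrophoresis; gain of signal vs DMSO.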
# Chain of Nuclear receptor subfamily 1 group I member 2 (Homo sapiens) (O75469 whole entry, looked up): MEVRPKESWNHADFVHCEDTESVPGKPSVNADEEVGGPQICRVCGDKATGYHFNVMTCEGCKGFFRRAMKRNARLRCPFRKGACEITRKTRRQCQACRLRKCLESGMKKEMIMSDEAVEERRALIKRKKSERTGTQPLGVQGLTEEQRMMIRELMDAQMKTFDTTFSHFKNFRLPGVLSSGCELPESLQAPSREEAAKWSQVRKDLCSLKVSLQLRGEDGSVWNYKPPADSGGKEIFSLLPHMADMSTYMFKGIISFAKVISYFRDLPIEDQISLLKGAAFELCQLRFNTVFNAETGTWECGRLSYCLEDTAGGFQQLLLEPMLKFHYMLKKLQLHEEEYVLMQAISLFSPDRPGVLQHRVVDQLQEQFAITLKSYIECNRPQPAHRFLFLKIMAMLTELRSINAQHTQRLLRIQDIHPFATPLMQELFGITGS
SMILES,outcome,AC50
C=CCCCCCCCCOC(C)=O,inactive,
CCCC=C(C=O)CC,inactive,
O=C1CCCN1C1CCCCC1,inactive,
COC(=O)CC(C)CCC=C(C)C (stereo unspecified),inactive,
CCC(C)c1ccccc1 (stereo unspecified),inactive,
CCC(C)(O)CCCC(C)C (stereo unspecified),inactive,
CCCCOC(=O)CCC(C)=O,inactive,
Nc1ccc(C(=O)OCCCOC(=O)c2ccc(N)cc2)cc1,,19.6 µM (active)
CC(C)CCOCc1ccccc1,inactive,
CC(=O)c1ccccc1O,inactive,
C=C(C)OC(C)=O,inactive,
C=CC(=O)OCCCCCCCCCC,inactive,
CCCCCCCCCCCCc1ccc(O)cc1,,3 µM (active)
O=C(OCc1ccccc1)c1ccc(O)cc1,,63.2 µM (active)
O=C(O[C@@H]1Cc2c(O)cc(O)cc2O[C@@H]1c1cc(O)c(O)c(O)c1)c1cc(O)c(O)c(O)c1,inactive,
C/C=C/C=C/CCCCCCCO,inactive,
C=CC(C)(CCC=C(C)C)OC(=O)C=Cc1ccccc1 (stereo unspecified),,2.75 µM (active)
CCCCC(C=O)CC (stereo unspecified),inactive,

# Biological target: human Retinoic Acid Receptor gamma (RARg), RARG (gene 5916) (UniProt P13631)
# Test: ATG_RARg_TRANS: Attagene TRANS-FACTORIAL HepG2 Assay for human Retinoic Acid Receptor gamma (RARg) (AID 2283009)
# Summary of the method: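 HepG2, RARg-GAL4 TRANS system, 24 h exposure; reporter mRNA by RT-PCR + CE fluorescence; increase over DMSO.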
# Chain of human Retinoic Acid Receptor gamma (RARg), RARG (gene 5916) (P13631 whole entry, looked up): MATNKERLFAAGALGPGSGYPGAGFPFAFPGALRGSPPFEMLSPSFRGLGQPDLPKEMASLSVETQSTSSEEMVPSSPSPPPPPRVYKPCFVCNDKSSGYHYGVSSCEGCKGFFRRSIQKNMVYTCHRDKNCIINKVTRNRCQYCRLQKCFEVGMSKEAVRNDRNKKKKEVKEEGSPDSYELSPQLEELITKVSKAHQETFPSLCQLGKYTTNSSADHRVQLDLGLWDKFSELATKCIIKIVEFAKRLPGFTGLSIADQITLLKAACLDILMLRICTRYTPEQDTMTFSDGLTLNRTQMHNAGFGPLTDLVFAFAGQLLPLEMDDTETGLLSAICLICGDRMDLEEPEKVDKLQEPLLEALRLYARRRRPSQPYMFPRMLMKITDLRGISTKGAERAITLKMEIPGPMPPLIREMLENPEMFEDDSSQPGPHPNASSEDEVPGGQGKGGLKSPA
row,SMILES,outcome
1,CC(C)=CCl,inactive
2,CCC(C)c1ccccc1 (stereo unspecified),inactive
3,CC(C)OC(=O)c1ccccc1,inactive
4,CC1=C(O)C(=O)C(C)O1 (stereo unspecified),inactive
5,O=C(OCCc1ccccc1)c1ccccc1,inactive
6,CCCCCCCCCCCC(=O)OCC,inactive
7,CCCCCCCC(=O)OCC,inactive
8,C=C(C)C1CC=C(C)CC1 (stereo unspecified),inactive
9,N#CC1(N)CCCCC1,inactive
10,C=C(C)OC(C)=O,inactive
11,CCCc1ccc(O)c(OC)c1,inactive
12,CCCCCCCCCCCCc1ccc(O)cc1,inactive
13,O=C(O[C@@H]1Cc2c(O)cc(O)cc2O[C@@H]1c1cc(O)c(O)c(O)c1)c1cc(O)c(O)c(O)c1,inactive
